Compound activity (PubChem)
D3 ag: D3 dopamine receptor (human) agonism | P35462 | D3R DiscoveRx beta-arrestin cells, luminescence, 90 min | max activation, % | hit rate 0.58% among 410,000 | AID 652048; in the data active = max activation above about 30%; also: 0% is about no effect
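Agonist-mode cell screen: cells plated at 1500/well and incubated overnight at 37 °C, then exposed to library compounds for 90 min at 37 °C. Detection reagent was added for 30–60 min at room temperature, and luminescence was read.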
D1 agonist: human D1 receptor agonism | P21728 | HEK293 T-REx D1 cells, calcium flux, agonist mode | activation, % at 2 µM | hit rate 1% among 360,000; in the data active = activation above about 30%; also: 0% is about no effect
Target sequence (P21728 whole entry, looked up): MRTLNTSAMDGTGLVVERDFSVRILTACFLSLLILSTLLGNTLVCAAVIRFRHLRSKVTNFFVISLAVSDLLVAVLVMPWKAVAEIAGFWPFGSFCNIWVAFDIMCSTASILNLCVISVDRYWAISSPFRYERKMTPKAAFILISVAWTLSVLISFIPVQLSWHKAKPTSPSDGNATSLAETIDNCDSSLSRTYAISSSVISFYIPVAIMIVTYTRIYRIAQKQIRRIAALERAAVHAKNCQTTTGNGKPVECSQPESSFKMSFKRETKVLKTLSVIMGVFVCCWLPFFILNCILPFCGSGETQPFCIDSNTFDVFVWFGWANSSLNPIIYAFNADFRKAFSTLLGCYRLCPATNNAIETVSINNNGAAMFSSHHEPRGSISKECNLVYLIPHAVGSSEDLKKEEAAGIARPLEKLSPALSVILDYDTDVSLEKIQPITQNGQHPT
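Tetracycline-induced HEK293 TREx D1 cells, force-coupled to calcium signalling, were dye-loaded with a no-wash calcium kit. Compound was pin-added after a 10 s baseline. Fluorescence was read kinetically at 1 cycle/s for 180 s, with calcium rises flagged as agonism.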
D3 antag: antagonists of human D3 dopamine receptor; P35462; D3R cells, DiscoveRx beta-arrestin luminescence, antagonist mode; active compounds read low; max response, negative = inhibition, %; hit rate 2.5% among 360,000; in the data active = max response below about -50%; inconclusive = no clear call, values can overlap the other calls; also: % is scaled to controls: 0 for no effect and ±100 for the full control effect
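Cells expressing the human receptor were seeded at 1500 cells/well, incubated overnight at 37 degrees C in 5% CO2, then exposed to library compounds with dopamine controls for 90 minutes at 37 degrees C before luminescent detection.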
D1 antagonist: human D1 dopamine receptor antagonism | hit rate 3.2% among 360,000 | HEK293 TREx D1 cells, calcium flux, dopamine EC80; active compounds read low | AID 504652 | P21728 | activity change, negative = inhibition, % at 10 µM; in the data active = activity change below about -30%; also: % is scaled to controls: 0 for no effect and ±100 for the full control effect
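Kinetic fluorescence of a calcium dye serves as the read-out. D1-expressing Hek293 Trex cells, induced overnight at 30 C, are exposed to compound for 180 s before an EC80 dopamine addition, then read 180 s further.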
D1 potentiator: human D1 dopamine receptor positive modulation. HEK293 TREx D1 cells, calcium flux, dopamine EC20 potentiation. potentiation, % at 10 µM. hit rate 0.036% among 360,000; in the data active = potentiation above about 30%; also: 0% is about no effect
* hit, by the source's call; u = inconclusive; x = no result given. Shown are actives, neighbours in structure and some others; about 6.1% of the full set was active somewhere.

SMILES	D3 ag	D1 agonist	D3 antag	D1 antagonist	D1 potentiator
COc1ccc(CC(=O)Nc2c(C(=O)N3CCN(c4ccccc4OC)CC3)oc3ccccc23)cc1OC	-11	3	15	-6	-4
O=[N+]([O-])c1ccc(O)c(/C=N/n2cnc3ccccc32)c1	0	26	-15	-6	-3
CCOc1ccc(NC(=O)CN(C)C(=O)c2cc(-c3cccs3)nn2-c2ccccc2)cc1OCC	-26	1	u	-57*	-4
Cc1ccc(Nc2nnns2)cc1	-4	4	-6	-12	-4
Cn1c(=O)oc2cc(S(=O)(=O)NC3CCCc4ccccc43)ccc21 (stereo unspecified)	-3	20	22	-36*	x
COc1cc(OC)c(-c2nc3cnccc3n2C)cc1OC	-3	1	17	-7	3
Cc1ccc2nc(NC(=O)c3ccc(OCC4CCCO4)cc3)sc2c1 (stereo unspecified)	49*	10	65	18	-2
Cc1ccc(NC(=O)CSc2nc(C3CCCC3)nc3c2c(=O)n(C)c(=O)n3C)c(C)c1	9	-1	x	-9	-2
O=C(C#Cc1ccccc1)c1cccc([N+](=O)[O-])c1	-8	1	-56*	-14	-4
COc1ccc(-n2cnnc2SCc2cnc(-c3ccccc3)s2)cc1	-5	2	-56*	1	-3
Cn1cnc(S(=O)(=O)N2CCCC(C(=O)NCc3ccccc3)C2)c1 (stereo unspecified)	11	-1	x	3	-1
CC(O)CN(C)CC/C=C1/c2ccccc2CSc2ccccc21 (stereo unspecified)	-10	30*	-8	-72*	-11
CCc1ccccc1NC(=O)c1cn(C)c(=O)c2ccccc12	-1	-2	x	-69*	0
COc1cc(NC(=O)C(OC(=O)CNC(=O)c2ccccc2)c2ccccc2)cc(OC)c1 (stereo unspecified)	x	2	x	21	11
CC(=O)Nc1ccc2c(c1)OCCOCCOc1cc(NC(C)=O)ccc1OCCOCCOCCO2	x	1	x	-70*	-3
Cc1ccc(OCCCC(=O)N2CCN(S(=O)(=O)c3cccc(F)c3)CC2)cc1	-1	6	11	-33*	-4
Cc1ccccc1NS(=O)(=O)c1ccc2[nH]cc(C(=O)NC(C)c3ccccc3)c(=O)c2c1 (stereo unspecified)	4	7	x	-43*	-2
CCCCN(C)c1nnc(NC(=O)Nc2cccc(C(C)=O)c2)s1	0	9	x	-24	-2
Cc1cc2[nH]c(=S)[nH]c2cc1C	-7	2	-10	-16	2
CCOC(=O)c1cnc(-n2nc(C)cc2C)nc1NC(C)c1ccccc1 (stereo unspecified)	-9	12	-59*	7	-1
CC1COCC(C)N1C(=O)c1cccnc1 (stereo unspecified)	1	x	-125*	x	x
COc1ccc(Cn2ccnc2SCC(=O)Nc2ccccc2F)cc1	1	2	-11	-31*	-6
O=C(CSc1ccc(Cl)cc1)NC1CCCC1	0	1	11	-3	2
O=[N+]([O-])c1ccc(O)c(C=NN2CCCCC2)c1	-22	x	-76*	x	x
CCc1nn(CC(=O)NCc2ccc(OC)cc2OC)c(=O)c2cc3c(OC)cccc3n12	14	0	x	19	-1
SMILES	D3 ag	D1 agonist	D3 antag	D1 antagonist	D1 potentiator
CC1CCCC(C)N1/N=C/c1cc(Br)cc(Br)c1O (stereo unspecified)	-9	3	-62*	14	-4
Cc1ccccc1C(=O)Nc1cc2c(cc1N1CCOCC1)n(C)c(=O)n2C	14	1	x	7	0
Cc1cc(C)n2nc(SCC(=O)Nc3ccc(O)cc3)nc2n1	1	3	-2	-11	-7
COC(=O)c1ccccc1S(=O)(=O)N(CCCN1CCOCC1)Cc1cccs1	4	-3	u	15	-4
COc1cccc(N/C(N)=N/c2nc(C)cc(=O)[nH]2)c1	6	-2	6	-5	4
C=CCN(C)CC/C=C1\c2ccccc2CSc2ccccc21	-6	0	-73*	-7	-9
Cc1ccc2nc(-c3cc(-c4ccccc4)no3)cn2c1	4	1	7	-53*	-17
CN(C)c1ccc(C2CC(c3c(O)n(C4CCCCC4)c(=O)[nH]c3=O)=Nc3ccccc3S2)cc1 (stereo unspecified)	2	0	x	-4	1
